{
  "source": "PubChem BioAssay (NCI)",
  "note": "Compounds without any hit were thinned out: in the full panel of roughly 83,000, 20% have a hit.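 Single-dose data. Exposure time 48 hours. Values below 10 considered active.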 A number with no mark means an inactive call. Calls of active or inactive are those of the source.",
  "data": [
    {"tested_on": "T-47D breast", "experiment": "NCI-60 one-dose screen, 48 h (100 = growth as untreated, 0 = no growth, -100 = all killed)", "details": "10 µM unless noted", "values": [
      {"smiles": "CNC(=O)c1cc(Oc2ccc3nc(NC(=O)Nc4ccc(F)cc4F)sc3c2)ccn1", "growth": "56.5%"},
      {"smiles": "CCOC(=O)c1c2c(n3ccc(NC(=O)CCN4CCCC4)cc13)C(=O)c1ncccc1C2=O", "growth": "-43.9% (active)"},
      {"smiles": "CNC(=O)c1cc(Oc2ccc3nc(NC(=O)c4cc(C(F)(F)F)cc(C(F)(F)F)c4)sc3c2)ccn1", "growth": "0.372% (active)"},
      {"smiles": "CC(=O)CC(=O)c1ccccc1.[Cu+2]", "growth": "93.2%"},
      {"smiles": "O=c1c2cccc3c(N4CCOCC4)ccc(c32)c2nc3ccccc3n12", "growth": "38.1%"},
      {"smiles": "CN(C)C(=O)OCc1ccc2c(Cl)cc(Cl)c(O)c2n1", "growth": "37.8%"},
      {"smiles": "COc1ccc(-c2ccc(-c3ccc(C(=N)N)nc3)s2)cc1", "growth": "-31.1% (active)"},
      {"smiles": "CN1CCN(c2ccc(Nc3ncc4[nH]c(=O)n(Cc5ccccc5N)c4n3)cc2)CC1", "growth": "75.3%"},
      {"smiles": "NC(=N\\N=C/c1ccc(Cl)cc1Cl)/C(N)=N\\N=C/c1ccc(Cl)cc1Cl", "growth": "10.8%"},
      {"smiles": "C=C1C(=O)O[C@H]2[C@H]1CC/C(COC(=O)NCc1ccc(Cn3c(=O)sn(CCCC)c3=O)cc1)=C\\CC[C@@]1(C)O[C@@H]21", "growth": "26.2%"},
      {"smiles": "FC(F)(F)c1cccc(-c2nnn(Cc3cc(-c4cccc(Cl)c4)no3)n2)c1", "growth": "108%"},
      {"smiles": "O=C(c1ccc(F)cc1)C1CCN(CCn2c(=O)[nH]c3ccccc3c2=O)CC1", "growth": "102%"},
      {"smiles": "Cc1ccc(C2(C)NC(=O)N(CC(=O)Nc3cccc(C)c3)C2=O)cc1", "note": "(stereo not given)", "growth": "94.4%"},
      {"smiles": "COc1ccc(C(=O)C2OC3=C(C(=O)CC(C)(C)C3)C2c2cccc(Oc3ccccc3)c2)cc1", "note": "(stereo not given)", "growth": "76%"},
      {"smiles": "CC1(C)C2=C(C(=O)N1Cc1ccccc1)C(c1ccco1)N(C(=O)C1CCC1)CCN2", "note": "(stereo not given)", "growth": "90.9%"},
      {"smiles": "COc1ccc(Nc2nccc(Nc3ccc4[nH]ncc4c3)n2)cc1", "growth": "-3.74% (active)"},
      {"smiles": "Cc1nn(-c2ccccc2)c(Oc2ccccc2)c1/C=N/NC(=O)Cn1c(=O)sc2ccccc21", "growth": "14.7%"},
      {"smiles": "CCN1C(=O)N(CC)C2C1NC(=S)N2/N=C/C=C/c1cccs1", "note": "(stereo not given)", "growth": "66.4%"},
      {"smiles": "O=C(Nc1ncc(Cc2ccc(Cl)cc2)s1)c1ccc2c(c1)OCCO2", "growth": "46.1%"},
      {"smiles": "C#Cc1ccc(NC(=O)Cc2ccc(/C=C/C(=O)c3nccn3C)cc2)cc1", "growth": "69.2%"},
      {"smiles": "CN(C)CCOc1nc2c3cc([N+](=O)[O-])ccc3nn2c2ccccc12", "growth": "46.5%"},
      {"smiles": "CCN(CC)CCCC(Nc1c2ccc(Cl)cc2nc2ccc(OC)cc12)c1ccncc1", "note": "(stereo not given)", "growth": "113%"},
      {"smiles": "CCOC(=O)c1cnc2sc(-c3ccc(OC)cc3)nc2c1Cl", "growth": "97.2%"},
      {"smiles": "COc1ccc2c(O)cc3c(c2c1)[C@H](CCl)CN3C(=O)c1cc2cc(NC(=O)CCN3CCOCC3)ccc2[se]1", "growth": "-21.4% (active)"},
      {"smiles": "Oc1ccc(Cc2ccc(O)c3ncccc23)c2cccnc12", "growth": "-3.14% (active)"},
      {"smiles": "CO[C@]12C=C/C(=C(/C(=O)OCc3cccnc3)C(=O)CCCCCCCC[C@]3(OC)C=C/C(=C(/C(=O)OCc4cccnc4)C(=O)CCCCCCCC1)O3)O2", "growth": "-17.2% (active)"},
      {"smiles": "CC(C)=CCC[C@](C)(O)C1CC[C@]2(C)[C@@H]1CC[C@@H]1[C@@]3(C)CC/C(=N\\OCCC#N)C(C)(C)[C@@H]3CC[C@]12C", "note": "(stereo not given in full)", "growth": "52.6%"},
      {"smiles": "Cn1cc(-c2ccc3c(Nc4cccc(NC(=O)Nc5cccc(F)c5)c4)ncnc3c2)cn1", "growth": "21.5%"},
      {"smiles": "O=c1oc2ccccc2cc1-c1nn(-c2ccccc2)cc1/C=N/Nc1nc(-c2ccccc2)c(N=Nc2ccccc2)s1", "growth": "57.4%"},
      {"smiles": "CCCNNC(=O)c1ccc(CNC(=O)/C=C/c2ccccc2)cc1", "growth": "0.925% [2.5 µM] (active)"},
      {"smiles": "C=C(CNCCO)[C@@H]1CC[C@]2(CO)CC[C@]3(C)[C@H](CC[C@@H]4[C@@]5(C)CCC(NCCO)C(C)(C)[C@@H]5CC[C@]43C)[C@@H]12", "note": "(stereo not given in full)", "growth": "84.4%"},
      {"smiles": "COc1cccc(-c2cc(-c3ccc(Nc4nc(Nc5ccc(Cl)cc5)nc(Nc5ccc(Cl)cc5)n4)cc3)nc(N)c2C#N)c1", "growth": "-30.3% (active)"},
      {"smiles": "CC(C)C(=O)Nc1ncc(C(=O)NCCN(Cc2ccccc2)C(=O)c2ccc(S(=O)(=O)Nc3ccccc3)cc2)s1", "growth": "91.7%"},
      {"smiles": "CN1CCN(Cc2ccc(NC(=O)c3cncc(C#Cc4cnc(N)c5ccc(C#N)cc45)c3)cc2C(F)(F)F)CC1", "growth": "10.4%"},
      {"smiles": "COc1ccc2c(c1)c(-c1nc(-c3cn(C)c4ccncc34)cs1)cn2C", "growth": "95.7%"},
      {"smiles": "O=C(OCC(O)(CO)C(=O)NC12CC3CC(CC(C3)C1)C2)c1ccc(Cl)cc1", "note": "(stereo not given)", "growth": "88.9%"},
      {"smiles": "Cn1ccnc1C(=O)/C=C/c1ccc(CC(=O)Nc2cc(F)c(F)c(F)c2)cc1", "growth": "29.2%"},
      {"smiles": "Cc1ccc(Nc2cc(N)nc(N)n2)cc1", "growth": "98.9%"},
      {"smiles": "Cc1nc2ccccc2c(/C=C/c2ccc(Cl)cc2)c1C(=O)/C=C/c1ccccc1", "growth": "9.61% (active)"},
      {"smiles": "NS(=O)(=O)Oc1cccc(-c2nc3sccn3c2-c2ccccc2)c1", "growth": "36.2%"}
    ]}
  ]
}
